# In PubChem BioAssay:
# Calls of active or inactive are those of the source. Unless noted, no stated cut-off is given here; in the data, active means inhibition above about 80%; inactive means the rest.
# Assays:
# [1] = CRL2098 osteosarcoma cell growth inhibition, synergistic combos for chromothripsis tumors, BGB or cisplatin IC20 combos (AID 1671454); settings: CRL2098 osteosarcoma cells, drug combinations, stronger effect = higher value;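 further: cells exposed for 96 h before readout; 0% = vehicle DMSO and 100% = killing by high DMSO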
# [2] = HD-MB03 medulloblastoma cell growth inhibition, synergistic combos for chromothripsis tumors, BGB or cisplatin IC20 combos (AID 1671455; in the data active means inhibition above about 83%;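 further: 0% = vehicle DMSO and 100% = high DMSO as cytotoxic control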); settings: HD-MB03 medulloblastoma cells, stronger effect = higher value
# [3] = UWB1.289 ovarian carcinoma cell growth inhibition, synergistic combos for chromothripsis tumors, BGB or cisplatin combos (AID 1671456); settings: UWB1.289 ovarian carcinoma cells, stronger effect = higher value;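 further: cells exposed to compound for four days; 0% = vehicle DMSO and 100% = killing by high DMSO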
# [4] = LFS_MB_2R medulloblastoma cell growth inhibition, synergistic combos for chromothripsis tumors, cisplatin combos (AID 1671457); settings: LFS_MB_2R medulloblastoma cells, stronger effect = higher value;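 further: cells exposed to compound for four days before readout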
# [5] = MDA-MB-436 breast carcinoma cell growth inhibition, synergistic combos for chromothripsis tumors, BGB or cisplatin combos (AID 1671458; call rule not given here;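 further: cells exposed for 96 hours; 0% = vehicle DMSO and 100% = killing by high DMSO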); settings: MDA-MB-436 breast carcinoma growth inhibition, drug combinations, stronger effect = higher value
# [6] = UWB1.289_BRCA1 ovarian cancer growth, cell-based, BGB or cisplatin combinations (AID 1671459); settings: UWB1.289 BRCA1 ovarian carcinoma, drug combinations, stronger effect = higher value
# [7] = human astrocyte viability loss, single and combined drugs, cytotoxicity control for chromothriptic childhood tumor combination screen, cell-based, BGB or cisplatin IC20 combos (AID 1671460); settings: Human astrocytes, drug combinations, stronger effect = higher value;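 further: cells exposed to compounds for 96 hours before viability readout; 0% = vehicle and 100% = killing control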
# [8] = growth inhibition of BT084 medulloblastoma cells, cell-based, ICGC_MB145, cisplatin and BGB IC40 combos (AID 1671461); settings: drug combinations, stronger effect = higher value;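 further: cells exposed to drugs for 96 hours; 0% = vehicle DMSO and 100% = high DMSO full killing control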
# [9] = growth inhibition of RCMB18 medulloblastoma cells, cell-based, cisplatin and BGB IC40 combos (AID 1671462); settings: stronger effect = higher value;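 further: cells exposed to compound for four days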
# [10] = growth inhibition of CRL1545 osteosarcoma cells, cell-based, cisplatin and BGB IC20 combos (AID 1671464); settings: stronger effect = higher value;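 further: cells exposed to compound for 96 hours before readout; 0% = vehicle DMSO and 100% = high DMSO killing control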
# [11] = viability rescue of complex I mutant cybrids, primary screen, cell-based, galactose medium, ATP luminescence (AID 1645843;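 active means z-score of at least 1.8 in each of two replicates, scored against plate mean and spread of sample wells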;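 further: positive z means more ATP and so rescue of galactose-driven cybrid death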); settings: complex I mutant cybrid cells, 72 h, stronger effect = higher value
# [12] = LFS_MB_P medulloblastoma growth inhibition, cell-based, chromothripsis tumors, cisplatin or BGB combos (AID 1671449); settings: LFS_MB_P medulloblastoma cells;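 further: cells exposed for 96 hours; 0% = vehicle DMSO and 100% = killing by high DMSO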
# [13] = HDN33 neuroblastoma growth inhibition, cell-based, chromothripsis tumors, cisplatin or BGB combos (AID 1671450); settings: HDN33 neuroblastoma cells, stronger effect = higher value;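 further: cells exposed to compound for four days; 0% = vehicle DMSO and 100% = cell killing by high DMSO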
# [14] = ICB984 medulloblastoma cell growth inhibition, synergistic combos for chromothripsis tumors, cisplatin or BGB combos (AID 1671451; call rule not given here;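 further: cells exposed for 96 hours before readout; 0% = vehicle DMSO and 100% = killing by high DMSO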); settings: ICB984 medulloblastoma cells, drug combinations, stronger effect = higher value
# [15] = LFS_MB_1R medulloblastoma cell growth inhibition, synergistic combos for chromothripsis tumors, cisplatin or BGB combos (AID 1671452); settings: LFS_MB_1R medulloblastoma cells, stronger effect = higher value;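 further: cells exposed for 96 hours before readout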
# [16] = HTB85 osteosarcoma cell growth inhibition, synergistic combos for chromothripsis tumors, BGB or cisplatin IC20 combos (AID 1671453); settings: HTB85 osteosarcoma cells, drug combinations, stronger effect = higher value;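 further: cells exposed for 96 hours before readout; 0% = vehicle DMSO and 100% = high DMSO killing control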
# [17] = measured here: combination with BGB at IC20, at 0.5 µM
# [18] = measured here: combination with cisplatin at IC20, at 0.5 µM
# [19] = measured here: combo with BGB at IC20, at 0.5 µM
# [20] = measured here: combo with cisplatin at IC20, at 0.5 µM
# [21] = measured here: inhibition with BGB combination, at 0.05 µM
# [22] = measured here: inhibition with cisplatin combination, at 0.05 µM
# [23] = measured here: combination with cisplatin, at 0.5 µM
# [24] = measured here: combination with cisplatin, at 5 µM
# [25] = measured here: BGB combination, at 0.5 µM
# [26] = measured here: BGB combination, at 5 µM
# [27] = measured here: cisplatin combination, at 0.5 µM
# [28] = measured here: cisplatin combination, at 5 µM
# [29] = BGB combination, concentration series, at 5 µM
# [30] = cisplatin combination, concentration series, at 5 µM
# [31] = measured here: combo with BGB IC20, at 0.5 µM
# [32] = measured here: combo with cisplatin IC20, at 0.5 µM
# [33] = cisplatin combination, at 0.5 µM
# [34] = measured here: BGB IC40 combination 0.05 uM, at 0.05 µM
# [35] = measured here: BGB IC40 combination, at 0.05 µM
# [36] = measured here: with BGB IC20 combination, at 0.5 µM
# [37] = measured here: with cisplatin IC20 combination, at 0.5 µM
# [38] = measured here: combination with BGB IC40, at 0.05 µM
compound,measurement,setting,value
O=C1N=c2ccccc2=C1c1c(O)[nH]c2ccccc12,inhibition,[1]; at 0.5 µM,-38.8% (inactive)
same,inhibition,[1]; [17],-85.6%
same,inhibition,[1]; [18],-13.6%
same,inhibition,[2]; at 0.5 µM,-7.99% (inactive)
same,inhibition,[2]; [19],-0.15%
same,inhibition,[2]; [20],-18.7%
same,inhibition,[3]; at 0.5 µM,-2.76% (inactive)
same,inhibition,[3]; [21],-4.21%
same,inhibition,[3]; [22],-14.6%
same,inhibition,[4]; at 0.5 µM,-4.68% (inactive)
same,inhibition,[4]; [23],-7.54%
same,inhibition,[4]; [24],96.6%
same,inhibition,[5]; at 0.5 µM,0.62% (inactive)
same,inhibition,[5]; [25],-2.01%
same,inhibition,[5]; [26],38.1%
same,inhibition,[5]; [27],2.13%
same,inhibition,[5]; [28],46%
same,inhibition,[6]; [29],47.2%
same,inhibition,[6]; at 0.5 µM,-5.34% (inactive)
same,inhibition,[6]; [30],63.2%
same,inhibition,[7]; at 0.5 µM,-0.99% (inactive)
same,inhibition,[7]; [31],17.5%
same,inhibition,[7]; [32],-29.2%
same,inhibition,[8]; at 0.5 µM,-8.62% (inactive)
same,inhibition,[8]; [33],-4.64%
same,inhibition,"[8]; cisplatin combination, at 5 µM",99.5%
same,inhibition,[8]; [34],21.5%
same,inhibition,"[8]; single agent, at 5 µM",59.7%
same,inhibition,[9]; at 0.5 µM,50.6% (inactive)
same,inhibition,"[9]; cisplatin combo, at 5 µM",103%
same,inhibition,[9]; [35],-10.1%
same,inhibition,[9]; [23],81.1%
same,inhibition,"[9]; single agent, at 5 µM",98.9%
same,inhibition,[10]; at 0.5 µM,7.46% (inactive)
same,inhibition,[10]; [36],-4.11%
same,inhibition,[10]; [37],11.3%
same,inhibition,"[10]; single agent, at 0.05 µM",-37%
same,inhibition,"[10]; single agent, at 5 µM",95.5%
CCN(C(=O)c1cc(-c2cnc(C3CC3)nc2)nc2cc(C)ccc12)C(C)C,z-score,[11],1.41 (inactive)
C[n+]1ccc(-c2c3nc(c(-c4cc[n+](C)cc4)c4ccc([nH]4)c(-c4cc[n+](C)cc4)c4nc(c(-c5cc[n+](C)cc5)c5ccc2[nH]5)C=C4)C=C3)cc1,inhibition,"[12]; at 0.5 µM, stronger effect = higher value",-16.4% (inactive)
same,inhibition,"[12]; measured here: combination with BGB IC20, at 0.005 µM",4.93%
same,inhibition,"[12]; measured here: combination with BGB IC40, at 0.005 µM",-7.27%
same,inhibition,[12]; [38],5.45%
same,inhibition,"[12]; measured here: combination with cisplatin, at 0.5 µM, stronger effect = higher value",-7.43%
same,inhibition,"[12]; measured here: combination with cisplatin, at 5 µM, stronger effect = higher value",6.44%
same,inhibition,"[13]; BGB combo, at 5 µM",-33%
same,inhibition,[13]; at 0.5 µM,-31.4% (inactive)
same,inhibition,"[13]; cisplatin combo, at 5 µM",-48.7%
same,inhibition,[13]; [36],-41%
same,inhibition,[13]; [37],-34.4%
same,inhibition,"[13]; single agent, at 5 µM",-48.2%
same,inhibition,"[14]; BGB IC20 combo, at 0.005 µM",-7.96%
same,inhibition,"[14]; BGB IC40 combo, at 0.005 µM",-38.9%
same,inhibition,"[14]; BGB IC40 combo, at 0.05 µM",-28.5%
same,inhibition,[14]; at 0.5 µM,-22.5% (inactive)
same,inhibition,"[14]; cisplatin combo, at 0.05 µM",-33.6%
same,inhibition,"[14]; cisplatin combo, at 0.5 µM",-35.2%
same,inhibition,"[14]; cisplatin combo, at 5 µM",-30.8%
same,inhibition,"[14]; measured here: 5 uM single agent, at 5 µM",-3.94%
same,inhibition,[15]; at 0.5 µM,-33.2% (inactive)
same,inhibition,[15]; [38],-38.7%
same,inhibition,[15]; [23],-36.8%
same,inhibition,[15]; [24],-24.6%
same,inhibition,[16]; at 0.5 µM,-31.3% (inactive)
same,inhibition,"[16]; measured here: with BGB IC20, at 0.5 µM",-48.7%
same,inhibition,"[16]; measured here: with BGB IC20, at 5 µM",-28.8%
same,inhibition,"[16]; measured here: with cisplatin IC20, at 0.5 µM",-29.2%
same,inhibition,"[16]; measured here: with cisplatin IC20, at 5 µM",1.2%
same,inhibition,"[16]; single agent, at 5 µM",-24.3%
same,inhibition,[1]; at 0.5 µM,-75.6% (inactive)
same,inhibition,[1]; [17],-55.7%
same,inhibition,[1]; [18],-59.6%
same,inhibition,[2]; at 0.5 µM,-18.1% (inactive)
same,inhibition,[2]; [19],-21.5%
same,inhibition,[2]; [20],-12.4%
same,inhibition,[3]; at 0.5 µM,-15% (inactive)
same,inhibition,[3]; [21],-39.4%
same,inhibition,[3]; [22],-10%
same,inhibition,[4]; at 0.5 µM,-18.1% (inactive)
same,inhibition,[4]; [23],-16.6%
same,inhibition,[4]; [24],-12.4%
same,inhibition,[5]; at 0.5 µM,-9.73% (inactive)
same,inhibition,[5]; [25],-10.7%
same,inhibition,[5]; [26],-18%
same,inhibition,[5]; [27],-7.22%
same,inhibition,[5]; [28],-11.9%
same,inhibition,[6]; [29],-36.3%
same,inhibition,[6]; at 0.5 µM,-17.4% (inactive)
same,inhibition,[6]; [30],-6.54%
same,inhibition,[7]; at 0.5 µM,-1.53% (inactive)
same,inhibition,[7]; [31],4.28%
same,inhibition,[7]; [32],3.89%
same,inhibition,[8]; at 0.5 µM,-2.03% (inactive)
same,inhibition,[8]; [33],-16.4%
same,inhibition,"[8]; cisplatin combination, at 5 µM",4.22%
same,inhibition,[8]; [34],-24.6%
same,inhibition,"[8]; single agent, at 5 µM",-14.3%
same,inhibition,[9]; at 0.5 µM,-13.6% (inactive)
same,inhibition,"[9]; cisplatin combo, at 5 µM",1.63%
same,inhibition,[9]; [35],-15.7%
same,inhibition,[9]; [23],-4.98%
same,inhibition,"[9]; single agent, at 5 µM",-32.1%
same,inhibition,[10]; at 0.5 µM,-40.2% (inactive)
same,inhibition,[10]; [36],-36.3%
same,inhibition,[10]; [37],-42.2%
same,inhibition,"[10]; single agent, at 0.05 µM",-36.8%
same,inhibition,"[10]; single agent, at 5 µM",45%
